Data taken from PubChem BioAssay AID1159580 (chemical genetic matrix, 2015).
Several values for one entry are separate records, joined by “and”; a condition that tells them apart may be missing. Identical values can stand only once. In all, about 5,500 compounds went through this assay and about 2,000 (36%) were called active. Roughly 18% stayed inconclusive and do not appear here. No stated cut-off is given here; in the data, active means normalized growth mostly below about 0.91 (no sharp cut-off); inconclusive means no clear call, values can overlap the other calls; inactive means mostly above about 0.92. The list shows a part of the results.

Assay: chemical genetic growth profiling, strain panel (AID 1159580);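 further: tested at 20 µM; growth read once vehicle control cultures reached saturation at 30 °C; 1 = growth at the plate median or of vehicle wells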
Conditions: S. cerevisiae deletion strains, growth OD

Measured: normalized growth

COC(=O)C[C@H]1C(C)(C)[C@@H](O)[C@@H]2CC3=C4CC(O)O[C@@H](c5ccoc5)[C@]4(C)CCC3[C@@]1(C)C2=O (some centres not stated)
inactive: locus YAL013W, strain DEP1, stronger effect = lower value 1.01 | locus YAL021C, strain ccr4, stronger effect = lower value 1.01 | locus YAL026C, strain drs2, stronger effect = lower value 1.06 | locus YAL030W, strain snc1, stronger effect = lower value 1.03 | locus YBL061C, strain skt5, stronger effect = lower value 1.03 | locus YBR009C, strain hhf1, stronger effect = lower value 1.02 | locus YBR021W, strain FUR4, stronger effect = lower value 1.07 | locus YBR023C, strain chs3, stronger effect = lower value 1 | locus YBR171W, strain sec66, stronger effect = lower value 1.05 | locus YBR229C, strain ROT2, stronger effect = lower value 1 | locus YBR231C, strain swc5, stronger effect = lower value 1.03 | locus YBR279W, strain paf1, stronger effect = lower value 1.03 | locus YCL011C, strain gbp2, stronger effect = lower value 1 | locus YCL016C, strain dcc1, stronger effect = lower value 0.99 | locus YCL029C, strain bik1, stronger effect = lower value 0.99 | locus YCL069W, strain vba3, stronger effect = lower value 1.01 | locus YCR088W, strain abp1, stronger effect = lower value 1.02 | locus YDL005C, strain med2, stronger effect = lower value 1.03 | locus YDL035C, strain GPR1, stronger effect = lower value 1.03 | locus YDL040C, strain nat1, stronger effect = lower value 1.02 | locus YDL074C, strain BRE1, stronger effect = lower value 1.01 | locus YDL101C, strain DUN1, stronger effect = lower value 1 | locus YDL134C, strain PPH21, stronger effect = lower value 0.978 | locus YDL185W, strain tfp1, stronger effect = lower value 0.962 | locus YDL192W, strain arf1, stronger effect = lower value 0.989 | locus YDR001C, strain nth1, stronger effect = lower value 1.02 | locus YDR069C, strain doa4, stronger effect = lower value 1.02 | locus YDR101C, strain arx1, stronger effect = lower value 0.999 | locus YDR137W, strain rgp1, stronger effect = lower value 1.01 | locus YDR159W, strain sac3, stronger effect = lower value 1.09 | locus YDR162C, strain NBP2, stronger effect = lower value 0.987 | locus YDR195W, strain ref2 1.01 | locus YDR297W, strain sur2, stronger effect = lower value 1.03 | locus YDR318W, strain mcm21, stronger effect = lower value 0.991 | locus YDR334W, strain swr1, stronger effect = lower value 1.03 | locus YDR335W, strain msn5, stronger effect = lower value 1.01 | locus YDR388W, stronger effect = lower value 0.984 | locus YDR392W, strain spt3, stronger effect = lower value 0.938 | locus YDR502C, strain sam2, stronger effect = lower value 0.981 | locus YEL003W, strain gim4, stronger effect = lower value 1.05 | locus YEL037C, strain rad23, stronger effect = lower value 1.03 | locus YEL061C, strain CIN8 (second series), stronger effect = lower value 1.02 | locus YEL061C, strain CIN8, stronger effect = lower value 1.01 | locus YER015W, strain faa2, stronger effect = lower value 1.01 | locus YER016W, strain bim1, stronger effect = lower value 1.02 | locus YER110C, stronger effect = lower value 0.98 | locus YER111C, strain swi4, stronger effect = lower value 1.03 | locus YER155C, strain BEM2 (second series), stronger effect = lower value 1.08 | locus YER155C, strain BEM2, stronger effect = lower value 0.998 | locus YER167W, strain BCK2, stronger effect = lower value 1.01 | locus YFR010W, strain ubp6, stronger effect = lower value 1.05 | locus YGL078C, strain dbp3, stronger effect = lower value 0.97 | locus YGL086W, strain mad1, stronger effect = lower value 1.02 | locus YGL167C, strain pmr1, stronger effect = lower value 1.02 | locus YGL173C, strain kem1, stronger effect = lower value 1.06 | locus YGL227W, strain vid30, stronger effect = lower value 1.03 | locus YGL240W, strain doc1, stronger effect = lower value 1.04 | locus YGL248W, strain PDE1, stronger effect = lower value 1.01 | locus YGL253W, strain hxk2, stronger effect = lower value 1.04 | locus YGR078C, strain PAC10, stronger effect = lower value 0.985 | locus YGR135W, strain pre9, stronger effect = lower value 0.95 | locus YGR229C, strain SMI1, stronger effect = lower value 1.04 | locus YGR252W, strain gcn5, stronger effect = lower value 0.981 | locus YHR013C, strain ard1, stronger effect = lower value 1.01 | locus YHR027C, strain rpn1, stronger effect = lower value 1.02 | locus YHR030C, strain SLT2, stronger effect = lower value 1.01 | locus YHR079C, strain IRE1 (second series), stronger effect = lower value 0.984 | locus YHR079C, strain IRE1, stronger effect = lower value 1.01 | locus YHR094C, strain hxt1, stronger effect = lower value 0.979 | locus YHR129C, strain ARP1, stronger effect = lower value 1 | locus YHR142W, strain chs7, stronger effect = lower value 0.994 | locus YHR200W, strain rpn10, stronger effect = lower value 0.996 | locus YIL066C, strain RNR3, stronger effect = lower value 1.02 | locus YIL073C, strain SPO22, stronger effect = lower value 0.916 | locus YIL125W, strain kgd1, stronger effect = lower value 0.987 | locus YIR030C, strain dcg1, stronger effect = lower value 0.976 | locus YJL092W, strain hpr5, stronger effect = lower value 1.03 | locus YJL095W, strain BCK1 (second series), stronger effect = lower value 1.02 | locus YJL095W, strain BCK1, stronger effect = lower value 0.977 and 1.02 | locus YJL115W, strain asf1, stronger effect = lower value 1.03 | locus YJL129C, strain trk1, stronger effect = lower value 1 | locus YJL134W, strain LCB3, stronger effect = lower value 1 | locus YJL154C, strain vps35, stronger effect = lower value 1.02 | locus YJL164C, strain tpk1, stronger effect = lower value 1.01 | locus YJL166W, strain qcr8, stronger effect = lower value 1.03 | locus YJL168C, strain set2, stronger effect = lower value 0.991 | locus YJL187C, strain SWE1 (second series), stronger effect = lower value 0.987
